Assay results taken from the supplement of paper PMC10849652.
The full data set covers some 7,900 targets. This sample favours those with a hit. About 0.6% of all pairs of compound and target were hits. Values without a mark were called inactive.

Columns and labels:
Assay in all cases: log2 fold change, soluble protein after heating vs DMSO (PISA); higher = thermal stabilisation; K562 cells, 10 uM, 30 min; active = over 0.2 and 3.5 SD of the protein, either way, in both replicates (recomputed)
[1] = compound: CS(=O)(=O)c1ccc(-c2cnc(N)c(C(=O)Nc3ccccc3)n2)cc1
Procedure, shortened: (§1)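 K562 cells (2×10^6 cells/mL) were treated with 10 μM compound for 30 min, and aliquots were heated for 3 min over 48°C-58°C. Pooled aliquots were extracted in PBS with 0.5% NP-40 at 4°C, and the supernatant after 21,000xg for 90 min was measured by TMTpro 16plex LC-MS/MS with channel sums equalised. Reported thermal stability, relative to control samples and from duplicates, is a log2 fold change.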

crizotinib = compound: C[C@@H](Oc1cc(-c2cnn(C3CCNCC3)c2)cnc1N)c1c(Cl)ccc(F)c1Cl [crizotinib]
Procedure, shortened: as §1

[2] = compound: C[C@@H]1COCCN1C2=NC(=NC(=C2)C3(CC3)S(=O)(=O)C)C4=C5C=CNC5=CC=C4
Procedure, shortened: as §1

[3] = compound: C[C@H](C1=CC=C(C=C1)C(=O)NC2=C3C=CNC3=NC=C2)N
Procedure, shortened: as §1

duvelisib = compound: C[C@H](Nc1ncnc2nc[nH]c12)c1cc2cccc(Cl)c2c(=O)n1-c1ccccc1 [duvelisib]
Procedure, shortened: as §1

gandotinib = compound: Cc1cc(Nc2cc(CN3CCOCC3)c3nc(C)c(Cc4ccc(Cl)cc4F)n3n2)n[nH]1 [gandotinib]
Procedure, shortened: as §1

tozasertib = compound: Cc1cc(Nc2cc(N3CCN(C)CC3)nc(Sc3ccc(NC(=O)C4CC4)cc3)n2)n[nH]1 [tozasertib]
Procedure, shortened: as §1

[4] = compound: Cc1cc(SCc2sc(-c3ccc(C(F)(F)F)cc3)nc2C)ccc1OCC(=O)O
Procedure, shortened: as §1

doramapimod = compound: Cc1ccc(-n2nc(C(C)(C)C)cc2NC(=O)Nc2ccc(OCCN3CCOCC3)c3ccccc23)cc1 [doramapimod]
Procedure, shortened: as §1

ispinesib = compound: Cc1ccc(C(=O)N(CCCN)[C@@H](c2nc3cc(Cl)ccc3c(=O)n2Cc2ccccc2)C(C)C)cc1 [ispinesib]
Procedure, shortened: as §1

UniProt O95182, sequence (O95182 whole entry, looked up): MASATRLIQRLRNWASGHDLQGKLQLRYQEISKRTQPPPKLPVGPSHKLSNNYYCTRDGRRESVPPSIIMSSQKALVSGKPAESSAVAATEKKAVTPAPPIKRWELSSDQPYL
UniProt Q92692, sequence (Q92692 whole entry, looked up): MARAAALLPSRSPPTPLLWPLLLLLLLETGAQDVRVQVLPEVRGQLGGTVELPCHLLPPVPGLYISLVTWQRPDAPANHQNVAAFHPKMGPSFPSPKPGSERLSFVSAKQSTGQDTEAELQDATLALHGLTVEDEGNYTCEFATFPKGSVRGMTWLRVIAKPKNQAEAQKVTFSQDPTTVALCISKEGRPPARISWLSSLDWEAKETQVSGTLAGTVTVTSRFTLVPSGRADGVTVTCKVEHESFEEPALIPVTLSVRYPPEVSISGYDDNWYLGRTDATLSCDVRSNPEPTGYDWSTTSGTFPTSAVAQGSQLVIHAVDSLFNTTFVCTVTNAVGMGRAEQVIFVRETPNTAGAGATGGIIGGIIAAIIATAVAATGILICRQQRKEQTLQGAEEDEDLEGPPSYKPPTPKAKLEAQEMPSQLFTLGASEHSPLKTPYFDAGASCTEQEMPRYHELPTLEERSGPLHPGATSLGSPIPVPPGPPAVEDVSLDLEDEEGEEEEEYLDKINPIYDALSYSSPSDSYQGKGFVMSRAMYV
UniProt P40261, sequence (P40261 whole entry, looked up): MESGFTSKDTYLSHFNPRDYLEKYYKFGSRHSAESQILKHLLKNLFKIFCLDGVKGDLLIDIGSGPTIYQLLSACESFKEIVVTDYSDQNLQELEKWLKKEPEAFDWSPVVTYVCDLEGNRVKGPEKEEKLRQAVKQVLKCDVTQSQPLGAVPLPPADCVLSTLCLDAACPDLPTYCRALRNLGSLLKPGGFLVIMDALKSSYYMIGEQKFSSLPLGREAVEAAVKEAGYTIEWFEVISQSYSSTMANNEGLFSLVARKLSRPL
UniProt Q9UK23, sequence (Q9UK23 whole entry, looked up): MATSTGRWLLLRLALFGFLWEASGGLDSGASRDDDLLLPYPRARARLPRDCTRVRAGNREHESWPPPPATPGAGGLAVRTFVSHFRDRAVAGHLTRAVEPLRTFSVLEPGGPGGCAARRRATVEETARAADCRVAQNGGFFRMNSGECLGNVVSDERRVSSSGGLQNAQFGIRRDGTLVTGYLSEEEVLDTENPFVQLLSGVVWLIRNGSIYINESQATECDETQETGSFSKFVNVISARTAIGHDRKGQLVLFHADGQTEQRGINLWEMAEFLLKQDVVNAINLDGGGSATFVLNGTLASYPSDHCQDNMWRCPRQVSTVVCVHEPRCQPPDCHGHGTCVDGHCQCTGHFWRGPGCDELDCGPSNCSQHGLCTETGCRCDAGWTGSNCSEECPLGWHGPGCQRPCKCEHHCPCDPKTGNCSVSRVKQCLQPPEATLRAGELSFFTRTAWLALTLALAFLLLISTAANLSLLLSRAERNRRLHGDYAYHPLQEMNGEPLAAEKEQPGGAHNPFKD
UniProt P35580, sequence (P35580 whole entry, looked up): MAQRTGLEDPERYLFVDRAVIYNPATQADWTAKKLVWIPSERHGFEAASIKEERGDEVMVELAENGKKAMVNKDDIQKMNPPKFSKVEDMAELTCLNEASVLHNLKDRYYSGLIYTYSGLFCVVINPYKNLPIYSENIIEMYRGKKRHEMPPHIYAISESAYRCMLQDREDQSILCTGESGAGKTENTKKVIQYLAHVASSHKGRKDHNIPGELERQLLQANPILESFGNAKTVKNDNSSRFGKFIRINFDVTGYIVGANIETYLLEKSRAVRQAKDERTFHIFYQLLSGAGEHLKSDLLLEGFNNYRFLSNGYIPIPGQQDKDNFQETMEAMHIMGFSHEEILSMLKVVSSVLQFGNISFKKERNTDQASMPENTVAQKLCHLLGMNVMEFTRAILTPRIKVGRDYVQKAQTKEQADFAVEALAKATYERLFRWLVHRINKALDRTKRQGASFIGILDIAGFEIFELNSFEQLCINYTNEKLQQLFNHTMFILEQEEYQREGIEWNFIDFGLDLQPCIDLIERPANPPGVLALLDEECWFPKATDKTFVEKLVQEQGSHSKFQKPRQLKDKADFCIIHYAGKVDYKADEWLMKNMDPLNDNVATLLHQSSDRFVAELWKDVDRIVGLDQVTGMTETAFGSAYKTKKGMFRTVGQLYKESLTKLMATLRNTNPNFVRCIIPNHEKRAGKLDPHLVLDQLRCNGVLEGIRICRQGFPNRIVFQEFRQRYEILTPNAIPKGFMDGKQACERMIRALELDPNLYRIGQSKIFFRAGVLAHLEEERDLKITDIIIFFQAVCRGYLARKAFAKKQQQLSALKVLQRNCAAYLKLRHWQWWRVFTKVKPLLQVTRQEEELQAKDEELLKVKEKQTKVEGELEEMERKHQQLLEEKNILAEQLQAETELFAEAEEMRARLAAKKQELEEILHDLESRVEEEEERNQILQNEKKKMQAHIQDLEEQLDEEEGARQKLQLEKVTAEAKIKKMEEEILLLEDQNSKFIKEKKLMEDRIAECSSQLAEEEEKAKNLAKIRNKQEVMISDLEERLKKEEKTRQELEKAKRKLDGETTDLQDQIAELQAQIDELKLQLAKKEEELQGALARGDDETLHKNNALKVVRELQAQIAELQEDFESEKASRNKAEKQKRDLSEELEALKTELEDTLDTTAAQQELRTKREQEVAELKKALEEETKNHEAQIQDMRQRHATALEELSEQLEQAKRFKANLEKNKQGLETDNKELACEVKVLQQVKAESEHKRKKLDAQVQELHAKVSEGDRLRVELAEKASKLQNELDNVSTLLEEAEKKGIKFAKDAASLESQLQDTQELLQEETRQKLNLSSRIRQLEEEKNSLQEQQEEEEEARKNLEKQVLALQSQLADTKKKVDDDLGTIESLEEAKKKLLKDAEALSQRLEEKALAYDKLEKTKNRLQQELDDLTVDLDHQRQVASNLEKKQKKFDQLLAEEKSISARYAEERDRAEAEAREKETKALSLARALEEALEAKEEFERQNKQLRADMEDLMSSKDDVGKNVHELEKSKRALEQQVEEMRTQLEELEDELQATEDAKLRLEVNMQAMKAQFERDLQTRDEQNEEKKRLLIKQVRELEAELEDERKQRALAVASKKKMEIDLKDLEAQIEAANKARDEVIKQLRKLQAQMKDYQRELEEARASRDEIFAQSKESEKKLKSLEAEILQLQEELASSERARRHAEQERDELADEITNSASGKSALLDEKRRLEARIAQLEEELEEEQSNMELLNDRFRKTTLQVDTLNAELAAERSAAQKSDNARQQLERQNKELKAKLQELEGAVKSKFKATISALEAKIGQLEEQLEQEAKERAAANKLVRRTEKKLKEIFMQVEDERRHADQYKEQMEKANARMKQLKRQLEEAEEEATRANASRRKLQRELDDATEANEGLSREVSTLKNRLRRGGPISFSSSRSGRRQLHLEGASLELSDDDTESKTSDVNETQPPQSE
UniProt O14524, sequence (O14524 whole entry, looked up): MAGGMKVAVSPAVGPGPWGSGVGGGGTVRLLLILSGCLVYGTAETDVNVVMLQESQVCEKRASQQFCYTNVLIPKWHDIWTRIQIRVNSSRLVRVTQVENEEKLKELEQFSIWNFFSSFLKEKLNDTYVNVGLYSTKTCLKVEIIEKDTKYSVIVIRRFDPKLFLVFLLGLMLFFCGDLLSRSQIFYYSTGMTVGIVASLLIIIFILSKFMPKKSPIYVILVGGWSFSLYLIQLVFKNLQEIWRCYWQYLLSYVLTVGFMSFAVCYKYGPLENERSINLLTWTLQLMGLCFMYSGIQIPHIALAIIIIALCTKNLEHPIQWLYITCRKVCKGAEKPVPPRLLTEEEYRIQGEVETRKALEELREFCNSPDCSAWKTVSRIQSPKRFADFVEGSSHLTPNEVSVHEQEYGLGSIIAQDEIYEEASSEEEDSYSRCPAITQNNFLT
UniProt Q15738, sequence (Q15738 whole entry, looked up): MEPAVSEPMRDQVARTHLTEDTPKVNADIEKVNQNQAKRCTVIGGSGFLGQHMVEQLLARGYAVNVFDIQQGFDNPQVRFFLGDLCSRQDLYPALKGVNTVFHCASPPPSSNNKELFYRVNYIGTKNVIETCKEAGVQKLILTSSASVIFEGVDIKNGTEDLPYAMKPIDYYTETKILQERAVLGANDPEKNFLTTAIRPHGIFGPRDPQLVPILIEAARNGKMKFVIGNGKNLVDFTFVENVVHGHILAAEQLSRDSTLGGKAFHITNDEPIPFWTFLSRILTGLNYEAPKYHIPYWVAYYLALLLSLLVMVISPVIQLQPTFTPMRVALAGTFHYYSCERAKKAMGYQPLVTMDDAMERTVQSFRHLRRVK
UniProt Q9BT67, sequence (Q9BT67 whole entry, looked up): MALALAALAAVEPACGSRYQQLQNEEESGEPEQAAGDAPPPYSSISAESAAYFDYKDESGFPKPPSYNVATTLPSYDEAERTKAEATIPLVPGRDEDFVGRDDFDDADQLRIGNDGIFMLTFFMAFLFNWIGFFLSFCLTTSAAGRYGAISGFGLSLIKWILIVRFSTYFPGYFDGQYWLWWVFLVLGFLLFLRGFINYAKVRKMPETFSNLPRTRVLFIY
UniProt Q9NR45, sequence (Q9NR45 whole entry, looked up): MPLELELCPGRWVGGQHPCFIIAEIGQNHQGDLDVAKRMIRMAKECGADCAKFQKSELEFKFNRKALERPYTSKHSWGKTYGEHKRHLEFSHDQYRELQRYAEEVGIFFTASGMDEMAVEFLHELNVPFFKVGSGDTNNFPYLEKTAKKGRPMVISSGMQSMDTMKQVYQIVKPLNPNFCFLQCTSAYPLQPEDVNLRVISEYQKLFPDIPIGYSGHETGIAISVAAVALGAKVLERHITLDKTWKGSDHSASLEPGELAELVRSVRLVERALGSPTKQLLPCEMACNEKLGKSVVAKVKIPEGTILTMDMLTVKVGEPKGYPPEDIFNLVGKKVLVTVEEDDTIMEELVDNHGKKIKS
UniProt Q8WVJ2, sequence (Q8WVJ2 whole entry, looked up): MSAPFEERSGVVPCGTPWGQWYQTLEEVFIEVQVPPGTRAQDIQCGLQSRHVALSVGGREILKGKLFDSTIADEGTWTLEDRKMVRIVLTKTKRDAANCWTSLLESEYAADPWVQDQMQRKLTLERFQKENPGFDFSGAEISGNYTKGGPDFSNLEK

Target | log2 fold change [1] | log2 fold change (crizotinib) | log2 fold change [2] | log2 fold change [3] | log2 fold change (duvelisib) | log2 fold change (gandotinib) | log2 fold change (tozasertib) | log2 fold change [4] | log2 fold change (doramapimod) | log2 fold change (ispinesib)
NNMT (UniProt P40261) | 0.039 | -0.08 | 0.085 | -0.06 | 0.06 | -0.002 | -0.007 | -0.09 | 0 | –
OSTM1 (UniProt Q86WC4) | -0.014 | -0.244 | 0.028 | -0.021 | -0.017 | -0.225 | -0.003 | -0.033 | 0.041 | -0.308 (active)
NEU3 isoform 2 (UniProt Q9UQ49) | 0.062 | – | – | – | – | – | – | – | – | –
MRPS22 (UniProt P82650) | -0.014 | 0.037 | 0.086 | 0.055 | 0.043 | 0.008 | 0.004 | 0.081 | 0.002 | -0.258 (active)
NAGPA (UniProt Q9UK23) | 0.017 | 0.178 | -0.078 | -0.014 | 0.067 | 0.024 | -0.094 | -0.079 | 0.072 | –
NANS (UniProt Q9NR45) | -0.074 | 0.026 | 0.052 | -0.098 | 0.02 | -0.03 | 0.043 | 0.001 | -0.006 | 0.074
OSTC (UniProt Q9NRP0) | 0.044 | -0.047 | 0.132 | -0.089 | 0.041 | -0.112 | -0.001 | -0.042 | 0.028 | -0.117
NEDD4 isoform 4 (UniProt P46934) | -0.05 | -0.081 | 0.095 | -0.039 | -0.006 | -0.061 | 0.093 | -0.009 | -0.042 | -0.022
NUMB (UniProt P49757) | 0.056 | -0.189 | 0.07 | -0.068 | -0.05 | -0.06 | -0.082 | 0.006 | -0.012 | -0.073
MRPL34 (UniProt Q9BQ48) | -0.004 | -0.045 | 0.077 | 0.179 | -0.079 | 0.164 | -0.002 | 0.051 | 0.152 | -0.284
OPA1 isoform 2 (UniProt O60313) | 0.056 | -0.326 (active) | 0.048 | -0.003 | 0.034 | -0.063 | -0.075 | 0.054 | -0.031 | -0.337 (active)
NUDCD2 (UniProt Q8WVJ2) | 0.049 | -0.02 | 0.1 | -0.077 | 0.004 | -0.042 | 0.149 | 0.073 | -0.049 | -0.12
MLX (UniProt Q9UH92) | -0.038 | -0.188 | 0.092 | -0.001 | -0.131 | -0.239 | -0.043 | 0.115 | 0.03 | -0.186
MRPS17 (UniProt Q9Y2R5) | 0.038 | 0.034 | 0.097 | 0.076 | 0.012 | -0.06 | -0.019 | 0.166 | 0.033 | -0.345 (active)
NUDT21 (UniProt O43809) | -0.054 | 0.039 | -0.031 | -0.209 (active) | -0.01 | -0.059 | 0.013 | 0.039 | 0.007 | 0.116
NFATC2 (UniProt Q13469) | 0 | -0.154 | -0.175 | 0 | 0.003 | 0.048 | 0.02 | 0.024 | 0.027 | -0.18

Target | log2 fold change [1] | log2 fold change (crizotinib) | log2 fold change [2] | log2 fold change [3] | log2 fold change (duvelisib) | log2 fold change (gandotinib) | log2 fold change (tozasertib) | log2 fold change [4] | log2 fold change (doramapimod) | log2 fold change (ispinesib)
OTUD4 (UniProt Q01804) | 0.018 | -0.001 | -0.094 | 0.106 | -0.073 | 0.059 | 0.034 | -0.001 | 0.052 | -0.034
MORC3 (UniProt Q14149) | 0.058 | 0.052 | 0.197 | -0.106 | 0.106 | -0.017 | 0.185 | 0.122 | -0.067 | 0.041
NDUFA7 (UniProt O95182) | -0.004 | -0.103 | 0.02 | 0.039 | 0.012 | -0.12 | -0.101 | 0.07 | -0.041 | -0.118
NUP160 (UniProt Q12769) | 0.017 | -0.014 | 0.034 | -0.027 | 0.024 | -0.06 | 0.078 | 0.007 | 0.019 | 0.044
NSDHL (UniProt Q15738) | 0.04 | 0.314 (active) | 0.045 | -0.105 | 0.024 | 0.239 | 0.083 | 0.058 | 0.22 (active) | -0.016
NFX1 (UniProt Q12986) | -0.024 | -0.232 | -0.315 | 0.09 | 0.172 | 0.21 | -0.008 | -0.164 | 0.293 | -0.202
NFYC (UniProt Q13952) | 0.022 | 0.013 | 0.054 | 0.005 | 0.086 | 0.002 | 0.022 | 0.027 | 0.001 | 0.089
NUP85 (UniProt Q9BW27) | 0.022 | -0.007 | 0.049 | -0.088 | 0.033 | -0.107 | 0.048 | 0.026 | -0.021 | 0.015
NUP210 (UniProt Q8TEM1) | -0.039 | -0.235 (active) | 0.005 | -0.006 | -0.002 | -0.083 | -0.054 | 0.047 | 0.002 | -0.351 (active)
NHLRC2 (UniProt Q8NBF2) | 0.1 | -0.127 | 0.165 | -0.011 | 0.05 | -0.158 | -0.105 | 0.044 | -0.005 | -0.198
NECTIN2 (UniProt Q92692) | 0.004 | 0.121 | 0.082 | -0.148 | 0.062 | -0.036 | -0.048 | -0.038 | 0.015 | 0.113
NDFIP1 (UniProt Q9BT67) | 0.349 | -0.004 | 0.045 | -0.167 | 0.039 | 0.052 | 0.046 | 0.08 | -0.068 | 0.015
NMT1 (UniProt P30419) | 0.085 | -0.17 | -0.058 | -0.032 | -0.003 | 0.066 | -0.012 | -0.003 | 0 | -0.164
NEMP1 (UniProt O14524) | -0.058 | -0.121 | -0.035 | 0.011 | 0.013 | -0.1 | -0.004 | -0.014 | 0.032 | -0.354 (active)
MYH10 isoform 3 (UniProt P35580) | -0.013 | -0.038 | 0.056 | -0.026 | 0.023 | -0.004 | -0.009 | 0.013 | 0.009 | 0.01
